Screening results deposited in PubChem BioAssay by National Center for Advancing Translational Sciences (NCATS).
Shown are actives, neighbours in structure and some others; about 12% of the full set was active somewhere.
BAZ2B inh – inhibitors of human BAZ2B bromodomain; Q9UIF8; AlphaScreen BAZ2B-H3K14Ac peptide displacement; Potency, µM (doses to about 114 µM), for inactives: top-dose activity change, negative = inhibition, most hits filed as inhibitors; 360,000 tested, 4.4% active; also: % is scaled to controls: 0 for no effect and ±100 for the full control effect; nearly all actives have a fitted effect of over 60% in size
Target sequence (Q9UIF8 whole entry, looked up): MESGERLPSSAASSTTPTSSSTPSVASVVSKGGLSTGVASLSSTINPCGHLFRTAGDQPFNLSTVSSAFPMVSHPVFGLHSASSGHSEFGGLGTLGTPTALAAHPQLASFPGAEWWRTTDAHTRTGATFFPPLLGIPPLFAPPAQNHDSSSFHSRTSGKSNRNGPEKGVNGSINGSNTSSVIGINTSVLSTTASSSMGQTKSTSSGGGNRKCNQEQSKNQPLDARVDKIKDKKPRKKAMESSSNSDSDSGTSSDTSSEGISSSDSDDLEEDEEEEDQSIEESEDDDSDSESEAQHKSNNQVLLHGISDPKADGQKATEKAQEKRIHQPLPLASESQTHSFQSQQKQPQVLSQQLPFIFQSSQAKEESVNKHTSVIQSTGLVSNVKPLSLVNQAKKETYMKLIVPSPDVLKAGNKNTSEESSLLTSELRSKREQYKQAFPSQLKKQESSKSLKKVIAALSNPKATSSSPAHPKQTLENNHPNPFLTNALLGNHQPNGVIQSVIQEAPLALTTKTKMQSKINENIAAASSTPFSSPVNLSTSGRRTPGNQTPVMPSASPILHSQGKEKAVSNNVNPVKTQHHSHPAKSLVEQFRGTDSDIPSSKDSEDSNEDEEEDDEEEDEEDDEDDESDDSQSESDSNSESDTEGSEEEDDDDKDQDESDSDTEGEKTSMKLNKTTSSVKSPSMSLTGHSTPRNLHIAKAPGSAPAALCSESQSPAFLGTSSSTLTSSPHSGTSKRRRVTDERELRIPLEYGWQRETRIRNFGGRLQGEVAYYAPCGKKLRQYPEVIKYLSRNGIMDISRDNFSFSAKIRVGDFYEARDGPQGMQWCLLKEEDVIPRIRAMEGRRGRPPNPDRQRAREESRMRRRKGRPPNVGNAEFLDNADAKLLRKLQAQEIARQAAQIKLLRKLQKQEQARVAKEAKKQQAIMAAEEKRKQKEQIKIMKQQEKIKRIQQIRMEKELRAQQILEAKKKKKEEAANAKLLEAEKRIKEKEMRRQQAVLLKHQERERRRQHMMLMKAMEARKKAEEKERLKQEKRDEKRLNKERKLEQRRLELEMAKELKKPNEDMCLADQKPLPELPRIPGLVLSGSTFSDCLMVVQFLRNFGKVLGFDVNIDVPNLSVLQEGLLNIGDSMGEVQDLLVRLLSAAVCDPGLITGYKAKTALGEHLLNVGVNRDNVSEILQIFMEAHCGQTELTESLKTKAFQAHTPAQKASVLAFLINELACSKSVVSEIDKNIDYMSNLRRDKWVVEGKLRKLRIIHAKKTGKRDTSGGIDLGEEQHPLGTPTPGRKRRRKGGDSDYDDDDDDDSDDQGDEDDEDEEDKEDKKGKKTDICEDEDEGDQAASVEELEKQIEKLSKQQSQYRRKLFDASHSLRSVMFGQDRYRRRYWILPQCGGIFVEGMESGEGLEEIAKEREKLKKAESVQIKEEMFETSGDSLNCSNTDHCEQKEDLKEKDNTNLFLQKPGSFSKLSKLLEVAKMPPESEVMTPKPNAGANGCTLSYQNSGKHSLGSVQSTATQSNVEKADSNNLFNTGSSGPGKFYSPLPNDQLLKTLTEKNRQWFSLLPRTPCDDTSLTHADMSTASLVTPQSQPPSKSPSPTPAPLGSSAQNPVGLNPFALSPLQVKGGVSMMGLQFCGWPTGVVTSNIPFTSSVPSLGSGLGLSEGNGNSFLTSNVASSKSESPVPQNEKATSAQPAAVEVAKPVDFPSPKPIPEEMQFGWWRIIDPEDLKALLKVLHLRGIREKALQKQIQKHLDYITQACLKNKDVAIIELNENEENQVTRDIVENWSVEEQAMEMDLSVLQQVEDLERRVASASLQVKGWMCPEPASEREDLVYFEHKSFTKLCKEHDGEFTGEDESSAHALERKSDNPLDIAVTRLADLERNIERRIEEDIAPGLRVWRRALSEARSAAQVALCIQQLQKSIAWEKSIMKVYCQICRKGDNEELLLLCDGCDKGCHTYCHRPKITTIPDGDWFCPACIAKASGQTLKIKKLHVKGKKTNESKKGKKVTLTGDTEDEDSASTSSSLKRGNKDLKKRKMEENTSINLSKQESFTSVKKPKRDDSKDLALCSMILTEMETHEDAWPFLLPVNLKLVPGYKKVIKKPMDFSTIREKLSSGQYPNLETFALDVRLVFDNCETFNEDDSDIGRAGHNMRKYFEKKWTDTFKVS
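BAZ2B 50 nM plus b-H3(5-23)K14Ac 50 nM, PBS pH 7.4/0.01% Tween-20, 30 min RT; compound added (max 110 uM), 30 min RT; streptavidin donor/Ni-chelate acceptor beads 10 ug/mL final, 20 min dark; AlphaScreen read.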
HP1b binding inh – inhibitors of HP1-beta chromodomain binding to methylated histone tails. P83916. Potency, µM (titrated, usually from 114 µM), inactives show at the highest dose activity change, negative = inhibition, actives largely listed as inhibitors. 390,000 tested, 0.56% active. AlphaScreen HP1-beta / biotin-H3K9me3 peptide binding; also: nearly all actives have a fitted effect of over 70% in size
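HP1-beta protein (50 nM final) preincubated 30 min at room temperature with biotinylated H3(1-18)K9me3 peptide (50 nM) in PBS pH 7.4, 0.01% Tween-20, then compound added for 30 min. AlphaScreen streptavidin donor/nickel chelate acceptor beads (10 ug/mL final), 30 min dark, luminescence read.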
JMJD2A Tudor inh – inhibitors of human JMJD2A Tudor domain. O75164. AlphaScreen JMJD2A-Tudor / H3K4me3 peptide binding. Potency, µM (top dose mostly 114 µM), without a hit: at the highest dose activity change, negative = inhibition, actives largely listed as inhibitors. 390,000 tested, 4.4% active. AID 504339; also: % is scaled to controls: 0 for no effect and ±100 for the full control effect; nearly all actives have a fitted effect of over 50% in size
Sfp PPTase inh – blocks B. subtilis Sfp PPTase activity | Biochemical Sfp PPTase activity, qHTS | Potency, µM, for the others: largest response in the series, negative = inhibition, hits mostly inhibitors | 310,000 tested, 3.5% active;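 also: the enzyme is Sfp with the accession as filed and its product quenches rhodamine fluorescence; 0% = enzyme reaction without inhibitor and -100% = no enzyme wells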
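Reaction rates are the 30-min fluorescence difference (ex 525, em 598 nm) in wells containing 15 nM Sfp, 5 uM rhodamine-CoA and 12.5 uM BHQ-2-YbbR at pH 7.6 with 10 mM MgCl2.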
G9a block – inhibitors of human histone lysine methyltransferase G9a; 350,000 tested, 8.8% active; Potency, µM (series often up to 102 µM), without a hit: at the highest dose activity, negative = inhibition, most hits filed as inhibitors; G9a H3K9 monomethylation, AlphaScreen, 2 h; AID 504332; also: % is scaled to controls: 0 for no effect and ±100 for the full control effect; nearly all actives have a fitted effect of over 75% in size
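Methyltransferase reactions run at room temperature for 2 h (20 nM enzyme, 500 nM biotin-H3K9 peptide, 20 uM SAM) after a 15 min compound preincubation; product detected by AlphaScreen beads and anti-H3K9me1 antibody.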
* hit, by the source's call; ? = inconclusive; . = no result shown; [ ] = dose if it differs, or a comment. Calls follow the shape of the dose curve; as a rule, active = well fitted curve in the direction sought with a large enough effect; inconclusive = small, poorly fitted or top-dose-only effect, or another doubt; inactive = no such curve, though single readings can be large; an effect the other way counts as inactive or inconclusive. Potency is read from the fitted curve at half-maximal effect.

SMILES	BAZ2B inh	HP1b binding inh	JMJD2A Tudor inh	Sfp PPTase inh	G9a block
Cc1ccc(-c2cc(C3C4C=CCCC4(C)C(=O)N3Cc3ccccc3)ccc2F)cc1 (configuration not stated)	.	5.9%	-20.0%	-22.9%	.
OCCNc1nc(Nc2ccc(Br)cc2)nc2ccccc12	-16.8%	28.5%	-23.4%	39.8µM*	50.1µM*
Cc1cccc(NC(=O)C(NS(=O)(=O)c2ccc3c(c2)oc(=O)n3C)C(C)C)c1 (configuration not stated)	-14.3%	25.7%	-12.5%	.	-4.7%[59 µM]
O=C1NC(=Nc2ccccc2Cl)S/C1=C\c1cccc([N+](=O)[O-])c1O	11.2µM*	?	39.8µM*	-22.6%	8.91µM*
Cc1cc(C)c(C(=O)CC(=O)c2cccnc2)c(C)c1	.	38.3%	0.7%	.	.
CCc1ccc(-c2csc3[n+]2CCN3C(C)=O)cc1	?	7.0%	-35.6%	39.8µM*	11.2µM*
CCOC(=O)C1C(C(=O)OC)=C(c2ccc(F)cc2)c2ccc(OC)cc2N1S(=O)(=O)C(F)(F)F (configuration not stated)	.	.	.	9.9%	-1.8%[59 µM]
Cc1ccc(S(=O)(=O)Nn2c(O)c(C=C3N=c4ccccc4=N3)sc2=S)cc1	-30.2%	-18.0%	?	-1.3%	?
NC(=O)C1CCN(C(=O)c2cc(-c3ccc(Cl)s3)nc3ccccc23)CC1	.	41.4%	-7.0%	.	.
COc1cccc(C2C(C(=O)c3sc(C)nc3C)=C(O)C(=O)N2CCN2CCOCC2)c1 (configuration not stated)	-4.8%	22.6%	?	-16.7%	50.1µM*
COc1ccc(Nc2sc(C(=O)c3ccccc3)c(N)c2C(=O)Nc2cc(C)ccc2C)c(OC)c1	-37.0%	?	?	.	-48.9%[59 µM]
Cc1cc(-c2nnc(SCC(=O)Nc3ccccn3)o2)no1	-11.8%	18.7%	?	14.1%	41.1%[59 µM]
Cc1cccc(NC(=O)c2cccc(C(=O)Nc3cccc(C)c3)n2)c1	.	-2.6%	-20.9%	.	.
Cc1c(C(=O)Nc2ccc(Nc3ccccc3)cc2)cccc1[N+](=O)[O-]	?	-20.8%	?	2.0%	39.8µM*
CNC(=S)N/N=C/c1ccccc1Cl	-9.1%	15.0%	-16.7%	-22.6%	7.8%
O=C(Nc1ccc(Cl)cc1)Nc1cc(S(=O)(=O)N2CCOCC2)ccc1N1CCCC1	-33.4%	3.2%	-33.1%	-18.1%	39.8µM*
CCOC(=O)C1=C(N)Oc2ccc3ccccc3c2C1c1ccc(O)cc1 (configuration not stated)	?	-0.3%	-34.8%	13.7%	?
CCCCNC(=O)CS(=O)Cc1nc(-c2cccs2)oc1C (configuration not stated)	-2.2%	34.7%	-8.8%	12.3%	50.1µM*
COc1cccc(C(=O)Nc2ccc(S(=O)(=O)NCc3ccco3)cc2)c1	6.9%	10.4%	-28.8%	-5.4%	?
O=C1[C@@H]2Cc3c([nH]c4ccccc34)C(c3ccccc3)N2C(=O)CN1C1CCN(Cc2ccccc2)CC1 (some centres not stated)	31.6µM*	-4.8%	?	-14.6%	79.4µM*
CCCC[C@@H](NC(=O)[C@@H](Cc1cn(C(=O)OC)c2ccccc12)NC(=O)[C@H](CC(C)(C)C)NC(=O)N1[C@H](C)CCC[C@@H]1C)C(=O)O	.	.	.	18.0%	20.9%[59 µM]
O=C(CNc1ccc2ccccc2c1)N/N=C/C=C/c1cccc([N+](=O)[O-])c1	89.1µM*	15.8%	?	-12.1%	3.16µM*
O=c1cc(-c2cccnc2)oc2c1ccc1ccccc12	-17.2%	25.5%	-16.4%	24.9%	25.7%[59 µM]
CCCOc1ccc(OCCOCCN2CCc3ccccc3C2)cc1	50.1µM*	?	3.55µM*	?	10µM*
COc1ccc(N2CCN(c3ccc(N4C(=O)CC(C)C4=O)cc3[N+](=O)[O-])CC2)cc1 (configuration not stated)	?	-29.3%	?	17.4%	39.8µM*
SMILES	BAZ2B inh	HP1b binding inh	JMJD2A Tudor inh	Sfp PPTase inh	G9a block
CCCn1c(SCC(=O)Nc2nnc(C)s2)nnc1-c1ccoc1C	0.2%	-12.4%	50.1µM*	-6.3%	-13.5%[12.7 µM]
COc1ccc2c(c1)O[C@@H](c1ccc3c(c1)OCO3)[C@H](OC(=O)NS(=O)(=O)c1ccc(F)cc1)C2=O	.	.	.	1.2%	.
CC(C(=O)O)n1nc(-c2ccccc2)c2ccccc21 (configuration not stated)	0.4%	6.7%	-5.4%	22.2%	2.0%
O=C(CCS(=O)(=O)Cc1ccccc1)Nc1nncs1	3.3%	9.7%	-1.4%	11.6%	44.7µM*
COc1ccccc1-n1c([S-])c(C(=O)Nc2ccccc2C(F)(F)F)[n+]2ccc(C(=O)NCCO)cc12	-19.4%	?	?	7.0%	20µM*
O=C1CC(c2ccco2)Sc2ccccc2N1 (configuration not stated)	-17.5%	19.3%	-26.0%	-22.8%	39.8µM*
Cc1ccc(C(=S)N2CCCCCC2)cc1	-18.3%	15.6%	-23.1%	44.7µM*	10µM*
CN(C)CCCN(C(=O)c1ccc(S(=O)(=O)N(C)Cc2ccccc2)cc1)c1nc2cc3c(cc2s1)OCO3	?	-15.3%	50.1µM*	?	50.1µM*
CCN(C(=O)COC(=O)CSc1ccc([N+](=O)[O-])cc1)C1CCS(=O)(=O)C1 (configuration not stated)	-4.6%	50.1µM*	35.5µM*	14.0%	17.9%
CC(=O)N/C(=N/c1nc(C)cc(C)n1)Nc1cccc(C)c1	-8.1%	17.4%	-3.1%	-5.3%	-12.3%
CC(C)CC(=O)N1CCN(C(=O)c2ccco2)CC1	6.7%	35.8%	-1.7%	18.3%	-11.2%
O=C(c1cc2c(s1)CCCC2)N1CCN(Cc2ccc3c(c2)OCO3)CC1	.	-9.4%	?	-10.7%	?
O=C(N/N=C/c1ccccc1O)C1SCCCS1	79.4µM*	47.5%	?	3.2%	62.2%
Cc1c(CN2CCC(CO)(CCOc3ccccc3)CC2)[nH]c2c(Cl)cccc12	?	-4.6%	-19.1%[11.4 µM]	-23.1%	50.1µM*
S=C(Nc1ccccn1)NC1CCCCC1	?	17.3%	-14.2%	?	-125.4%[12.7 µM]
CCOc1ccc(NC(=O)CSc2nnc(-c3ccc(OCC)cc3)o2)cc1	2.2%	44.0%	-12.6%	.	-25.9%[59 µM]
c1csc(C2Nc3cccc4cccc(c34)N2)c1	?	?	-29.8%	?	?
CC(C)Oc1ccc(CCc2nnc(SC(C)C(=O)O)n2-c2ccccc2)cc1 (configuration not stated)	1.6%	25.8%[57 µM]	56.2µM*	12.4%	.
COc1ccccc1-c1cc(C(=O)Nc2cc(C)n(Cc3ccc(Cl)cc3)n2)no1	-1.8%	24.3%	-1.5%	39.8µM*	16.4%[12.7 µM]
O=C1CC(c2cc(F)cc(F)c2)c2cc3c(cc2N1)OCO3 (configuration not stated)	?	-3.4%	-31.8%	.	-32.3%[59 µM]
